Experimental data as given in PubChem BioAssay AID624167 (Sanford-Burnham Center for Chemical Genomics, 2012).

assay: Peg3 promoter luciferase inhibitors, potency, dose response, cell-based, HeLa, CREF/GAPDH counter-screen panel (AID 624167); details: CREF/GAPDH counter-screens; run 2, dose range 1, at 100 µM (top of the series)

With COc1ccc(/C=C2/CCCC(CN(C)C)C2=O)cc1 (stereo not drawn) as the compound, how does the inhibition read?
The inhibition was 67.1%.

With Oc1[nH]c2ccc(Br)cc2c1N=NC(=S)N1CCOCC1 as the compound, how does the inhibition read?
Its inhibition is 63.5%.

Which inhibition does the source give for Cc1ccc(C)c(S(=O)(=O)N2CCN(c3ncnc4sccc34)CC2)c1 here?
Its inhibition is 61.2%.

With Cc1cccc(OCC(=O)NCC(=O)N/N=C/c2cc(Br)cc(Br)c2O)c1 as the compound, how does the inhibition read?
The inhibition was 74.4%.

Which inhibition does the source give for COc1cc(CNCCCN2CCOCC2)cc(Br)c1OCc1ccc(Cl)cc1 here?
The inhibition was 90.7%.

For CCc1ccc(/C=C2\SC(=S)N(CCCC(=O)NC3=NCCS3)C2=O)cc1, which inhibition is on record?
Its inhibition is 72.9%.

For O=C(NNC(=O)c1cccnc1SCc1cccc([N+](=O)[O-])c1)c1ccccn1, which inhibition is on record?
The inhibition was -38.1%.

Which inhibition does the source give for Cc1ccccc1CNC(=O)C1CCCN(c2nnc(C)c3c(C)n(-c4ccccc4)nc23)C1 (stereo not drawn) here?
Its inhibition is 94.8%.

Which inhibition does the source give for C=CCn1c(C)cc(C(=O)COc2ccc(C)nc2[N+](=O)[O-])c1C here?
The inhibition was 51.8%.

For COc1cccc(/C=N/NC(=O)c2c(C)nc3ccc(Cl)cn23)c1O, which inhibition is on record?
Its inhibition is -51.4%.

With COc1cc(/C=C2\SC(=Nc3ccccc3OC)NC2=O)ccc1O as the compound, how does the inhibition read?
The inhibition was 39.3%.

For CCCC(=O)NC(c1ccc(C)cc1)c1ccc2cccnc2c1O (stereo not drawn), which inhibition is on record?
The inhibition was 57.9%.

For Cc1cc(C)c2sc(NNC(=O)c3ccc(S(=O)(=O)N4CCc5ccccc5C4)cc3)nc2c1, which inhibition is on record?
Its inhibition is 62%.

For O=C(COc1ccc2c(c1)CCC2)Nc1ccccn1, which inhibition is on record?
The inhibition was 94.9%.

Which inhibition does the source give for CCCC(=O)NC(c1ccc(Cl)cc1)c1ccc2cccnc2c1O (stereo not drawn) here?
The inhibition was 70.1%.

Which inhibition does the source give for Cc1ccc(OCC(=O)c2cc(C)n(-c3ccccc3)c2C)c([N+](=O)[O-])n1 here?
Its inhibition is 65.4%.

For COc1cc(OC)c2cc(C(=O)N/N=C/c3ccccc3O)[nH]c2c1, which inhibition is on record?
The inhibition was 73.3%.

With Clc1ccccc1/C=C/c1nc(-c2ccccn2)no1 as the compound, how does the inhibition read?
The inhibition was 96.2%.
